Test results from PubChem BioAssay (NCATS).
Inconclusive results are not listed. Activity calls are given as the source filed them. Unless noted, how the calls were made is not given here.

Columns and labels:
[1] = qHTS profiling for inhibitors of Plasmodium falciparum (HB3) proliferation (AID 743324; active means well fitted curve in the direction sought with a large enough effect; an effect the other way counts as inactive or inconclusive;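 further: 100% = DMSO vehicle wells and 0% = artemisinin-treated control wells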); details: Plasmodium falciparum HB3 blood-stage proliferation; at 28.7 µM (top of the series)
How it was run: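 SYBR Green fluorescence (485 ex/535 em) of lysed cultures, incubated overnight at room temperature in the dark, quantifies parasite DNA. Infected erythrocytes at 0.3% parasitemia and 2.5% hematocrit were exposed 72 h; values normalized to DMSO and 0.29 uM artemisinin controls.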

[2] = qHTS profiling of the MIPE4 collection as inhibitors of Plasmodium falciparum (3D7) proliferation (AID 743344);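 further: scaled between DMSO vehicle wells and 0.29 µM artemisinin as full inhibition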; details: P. falciparum 3D7 in erythrocytes, SYBR Green DNA fluorescence, 72 h; at 28.5 µM (top of the series) unless noted
How it was run: (§1)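 Parasite DNA was quantified by SYBR Green I fluorescence (ex 485, em 535 nm) after overnight lysis in saponin/Triton buffer at room temperature. Cultures at 0.3% parasitemia and 2.5% hematocrit were first exposed to compound for 72 h at 37 C; signals were normalised to artemisinin (0.29 uM) and vehicle wells.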

[3] = qHTS profiling of the MIPE4 collection as inhibitors of Plasmodium falciparum (DD2) proliferation (AID 743345); details: P. falciparum Dd2 in erythrocytes, SYBR Green DNA, 72 h; at 28.5 µM (top of the series) unless noted
How it was run: as §1

[4] = qHTS profiling of the MIPE4 collection as inhibitors of Plasmodium falciparum (DD2) proliferation (Rep 2) (AID 743346); details: P. falciparum Dd2 in erythrocytes, SYBR Green DNA, 72 h; at 28.5 µM (top of the series) unless noted
How it was run: as §1

[5] = qHTS profiling of the MIPE4 collection as inhibitors of Plasmodium falciparum (HB3) proliferation (AID 743347);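 further: plate controls were DMSO vehicle wells for no effect and artemisinin wells for full effect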; details: P. falciparum HB3 in erythrocytes, SYBR Green DNA, 72 h; at 28.5 µM (top of the series) unless noted
How it was run: as §1

[6] = High-throughput drug toxicity screening in the BPDCN cell line Gen2.2 (AID 1224824); details: Gen2.2 BPDCN cells; at 45.8 µM (top of the series) unless noted;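 further: cells exposed to compounds for 48 h before reading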
How it was run: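 Readout is ATP luminescence from Gen2.2 cells after two days of drug exposure in serum-containing medium at 37 °C. Values express percent activity, with vehicle defining full signal and 9.2 uM bortezomib defining zero.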

[7] = High-throughput drug toxicity screening in the BPDCN cell line Cal-1 (AID 1224825); details: Cal-1 BPDCN cell viability, qHTS; at 45.8 µM (top of the series) unless noted
How it was run: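 Percent activity derived from CellTiter-Glo luminescence, scaling DMSO to 100% and 9.2 uM final bortezomib to 0%. BPDCN Cal-1 cells (500/well, RPMI plus 10% FBS) incubated with compounds 48 hours at 37C before reading.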

[8] = qHTS assay for measurement of the activity of small molecule inhibitors on Zika virus induced Caspase-3 activity in human iPSC derived neural progenitor cells (hNPCs) (AID 1224857; active means well fitted curve in the direction sought with a large enough effect; an effect the other way counts as inactive or inconclusive; further: % of control where 0% means no effect; nearly all actives have a fitted effect of over 65% in size)
How it was run: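 Caspase-3/7 induction by a 6-hour ZIKV infection was quantified with a luminescent Caspase-Glo 3/7 reagent incubated 30 minutes at room temperature. Compounds were preincubated with hNPCs for 1 hour; inhibition was calculated against uninfected and infected control wells.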

[9] = qHTS assay for measurement of the activity of small molecule inhibitors on Zika virus induced Caspase-3 activity in human astrocytoma cells (AID 1224859; active means well fitted curve in the direction sought with a large enough effect; an effect the other way counts as inactive or inconclusive;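 further: plate controls were ZIKV-infected untreated cells for no effect and uninfected cells for full effect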)
How it was run: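 In SNB-19 cells plated at 250 cells/well and grown 16-20 h, compounds were applied 1 h before ZIKV (2 FFU/cell). Six hours later caspase-3/7 luminescence was recorded.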

[10] = Identifying Small Molecule Inhibitors of Pancreatic Cancer Stem Cells (SN12C, Adherent) (AID 1259358; active means well fitted curve in the direction sought with a large enough effect; an effect the other way counts as inactive or inconclusive;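 further: cell survival measured after 48 h of compound exposure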; further: potency means the concentration at half of the fitted maximal effect)
How it was run: (§2)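 Pre-formed 14-day tumor spheroids or adherent cells dosed and incubated 48 h, 37C, 5% CO2. Viability assessed by CellTiter-Glo.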

[11] = Identifying Small Molecule Inhibitors of Pancreatic Cancer Stem Cells (Panc1, Spheroid) (AID 1259359; active means well fitted curve in the direction sought with a large enough effect; an effect the other way counts as inactive or inconclusive;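 further: potency means the concentration at half of the fitted maximal effect; compound exposure lasted 48 h before reading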); details: Panc1 spheroid cancer stem cell viability
How it was run: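 Endpoint: ATP-based luminescence, 48 h drug exposure. Bortezomib at 9.2 uM final as full-kill control; DMSO vehicle as negative control; activity normalized between vehicle and cell-free wells.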

[12] = Identifying Small Molecule Inhibitors of Pancreatic Cancer Stem Cells (A278, Adherent) (AID 1259361; active means well fitted curve in the direction sought with a large enough effect; an effect the other way counts as inactive or inconclusive; further: nearly all actives have a fitted effect of over 35% in size;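 on viability (% of control): 100% = DMSO-treated cells and 0% = cell-free media-only wells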)
How it was run: as §2

[13] = Identifying Small Molecule Inhibitors of Pancreatic Cancer Stem Cells (Panc1, Adherent) (AID 1259362; active means well fitted curve in the direction sought with a large enough effect; an effect the other way counts as inactive or inconclusive;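 further: compound exposure lasted 48 h before the viability read; plate controls were DMSO-treated cells for no effect and cell-free media wells for full effect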); details: Potency: viability
How it was run: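 Cytotoxicity read by CellTiter-Glo luminescence after 48 h compound exposure at 37C; percent activity scaled between DMSO-treated cells and cell-free wells. Spheroid formats used cells pre-formed 14 days in stem cell media on hydrogel.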

[14] = Identifying Small Molecule Inhibitors of Pancreatic Cancer Stem Cells (A2780, Spheroid) (AID 1259357; active means well fitted curve in the direction sought with a large enough effect; an effect the other way counts as inactive or inconclusive;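 further: compound exposure lasted 48 h before the ATP luminescence read; 100% = DMSO treated cells and 0% = wells without cells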); details: Potency: A2780 spheroid viability
How it was run: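 Viability is scored by CellTiter-Glo luminescence 48 h after dosing, expressed as percent activity against vehicle and no-cell references. Spheroid formats rely on cells cultured 14 days in stem cell media beforehand.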

SMILES	remaining proliferation (% of control), lower = more inhibition [1] [%]	parasite growth, % of DMSO control [2]	parasite growth remaining, % of DMSO control (lower = more inhibition) [3]	parasite growth, % of control (lower = inhibition) [4] [%]	growth, % of control [5]	cell viability, % of control (lower = more cytotoxic) [6]	viability (% of control) [7]	Potency [8]	Potency [9]	Potency [10]	Potency [11]	IC50 (viability decrease) [12]	Potency [13]	Potency [14]
CO[C@H]1C[C@@H]2CC[C@@H](C)[C@@](O)(O2)C(=O)C(=O)N2CCCC[C@@H]2C(=O)O[C@H]([C@H](C)C[C@@H]2CC[C@H](OCCO)[C@H](OC)C2)CC(=O)[C@H](C)C=C(C)[C@@H](O)[C@@H](OC)C(=O)[C@H](C)C[C@H](C)C=CC=CC=C1C	-1.24	4.95%	7.69%	8.53	3.94%	10.1%	12.7%	inactive	inactive	18.7 µM (active)	26.4 µM (active)	–	–	–
O=c1cc(-c2cccc3c2Sc2ccccc2S3)oc(N2CCOCC2)c1	–	64.9%	90.2%	61.1	39.5%	22.3%	35.7%	inactive	inactive	–	–	–	–	–
Cc1ccc(Nc2cc(-c3cccc(N4C(=O)c5ccccc5C4=O)c3)ncn2)cc1NS(C)(=O)=O	–	76.1%	83.3%	76.5	97.4%	52.3%	13.1%	inactive	inactive	–	–	–	–	–
O=C(NOCC(O)CO)c1cc(Br)c(F)c(F)c1Nc1ccc(I)cc1F (stereo not given)	–	89.4%	87.4%	100	77.4%	1.76%	57.3%	inactive	inactive	–	–	–	–	–
Cc1ccc([C@@H]2O[C@H](CO)[C@@H](O)[C@H](O)[C@@H]2O)cc1Cc1ccc(-c2ccc(F)cc2)s1	–	134%	118%	75.3	–	126%	48.1%	inactive	inactive	–	–	–	–	–
CCC(=O)NC[C@H](Cc1ccc(OCCc2nc(-c3ccccc3)oc2C)cc1)NC(C)=CC(=O)c1ccc(C(F)(F)F)cc1	–	6.82%	7.84%	21.5	9.04%	96.4%	5.56%	inactive	inactive	–	–	–	–	–
CC#CCn1c(N2CCC[C@@H](N)C2)nc2c1c(=O)n(Cc1nc(C)c3ccccc3n1)c(=O)n2C	–	58%	22.5%	22.9	88.9%	159%	101%	inactive	inactive	–	–	–	–	–
NC(CO)(CO)CCc1ccc(Sc2cccc(OCc3ccccc3)c2)cc1Cl	-1.39	4.87%	8.96%	15.3	6.89%	7.64%	5.26%	inactive	inactive	–	–	26.4 µM (active)	inactive	–
O=C(N[C@@H](c1ccccc1)[C@@H]1CCCCN1)c1cccc(C(F)(F)F)c1Cl	29.7	9.06%	8.97%	26.8	–	87.4%	24.7%	inactive	inactive	inactive	–	–	–	–
CC(C)C[C@H](CC(=O)O)C(=O)N[C@@H](Cc1c[nH]c2ccccc12)C(=O)N[C@@H](C)c1ccccc1	–	79.9%	77.8%	–	34.7%	161%	6.64%	inactive	inactive	–	–	–	–	–
COc1cc(Nc2ncc(F)c(Nc3ccc4c(n3)NC(=O)C(C)(C)O4)n2)cc(OC)c1OC	58.2	5.27%	7%	6.47	2.09%	53.6%	58.1%	inactive	inactive	–	–	–	–	inactive
CO[C@H]1C[C@@H]2CC[C@@H](C)[C@@](O)(O2)C(=O)C(=O)N2CCCC[C@@H]2C(=O)O[C@H]([C@H](C)C[C@@H]2CC[C@H](OC(=O)C(C)(CO)CO)[C@H](OC)C2)CC(=O)[C@H](C)C=C(C)[C@@H](O)[C@@H](OC)C(=O)[C@H](C)C[C@H](C)C=CC=CC=C1C	–	5.79%	6.2%	9.78	3.93%	6.71%	3.11%	inactive	inactive	–	–	–	–	–
c1cc(-c2sc(-c3ccncc3)c(-c3ccncc3)c2-c2ccncc2)ccn1	–	8.84%	81.7%	19.1	3.72%	64.5%	79.1%	inactive	inactive	–	–	–	–	–
CC[C@@H]1C=C(C)C[C@H](C)C[C@H](OC)[C@H]2O[C@@](O)(C(=O)C(=O)N3CCCC[C@@H]3C(=O)O[C@H](C(C)=C[C@@H]3CC[C@H](Cl)[C@H](OC)C3)[C@H](C)[C@@H](O)CC1=O)[C@H](C)C[C@H]2OC	–	27.5%	6.74%	17.3	64.6%	12.7%	20.8%	inactive	inactive	–	–	–	–	–
CON=C(C(=O)N[C@@H]1C(=O)N2C(C(=O)OCOC(=O)C(C)(C)C)=C(C=Cc3scnc3C)CS[C@H]12)c1csc(N)n1	–	60.4%	96%	73	84.9%	90.5%	115%	inactive	inactive	–	–	–	–	–
Cc1c[nH]c(C=C2C(=O)Nc3ccccc32)c1CCC(=O)O	–	24.1%	38.5%	29.1	37.7%	45%	55.9%	inactive	inactive	–	–	–	–	–
COc1cc(NC(=O)c2ccc(-c3ccc(Cl)cc3)o2)cc(OC)c1	–	97.8%	97.8%	–	94.4%	9.04%	6.59%	inactive	inactive	–	–	–	–	–
C=CCc1ccc(O)c(-c2ccc(O)c(CC=C)c2)c1	–	22.1%	75.6%	27.4	3.7%	34.9%	21.1%	inactive	inactive	–	–	–	–	–
O=C(Nc1ccccc1Br)N[C@@H]1CCN(c2ccc(C(F)(F)F)cn2)C1	–	73.6%	96.2%	82.5	71.2%	266%	101%	inactive	inactive	–	–	–	–	–
CS(=O)c1ccc(-c2nc(-c3ccc(F)cc3)c(-c3ccncc3)[nH]2)cc1 (stereo not given)	20.3	19.5% [at 57.5 µM]	26.4% [at 57.5 µM]	–	7.77% [at 57.5 µM]	41.2% [at 92.2 µM]	14.2% [at 92.2 µM]	inactive	inactive	inactive	–	inactive	–	–
CC(C)(C(=O)NCC(F)(F)C(F)(F)F)C(=O)N[C@@H]1C(=O)Nc2ccccc2-c2ccccc21	-0.0337	8.18%	9.25%	–	10.3%	71.1%	5.17%	inactive	inactive	inactive	0.0015 µM (active)	inactive	inactive	–
